Among the data in the supplement of paper PMC9262897, “Low-cost anti-mycobacterial drug discovery using engineered E. coli” (Nature Communications, 2022) are growth values, retold here.

This experiment deals with E. coli TESEC Mtb Alr. Nature of the experiment: growth (OD600 after 10 h); higher = more growth (less inhibition). To be noted: compound 0.1 mM. As to the method:
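TESEC Mtb Alr E. coli, or the Alr+ wild-type control, in 384-well plates with Prestwick library compounds at 0.1 mM and 1% DMSO, across arabinose induction levels of 1E3 to 1E7 nM. Growth is read as OD600 after 10 h at 37 °C in triplicate biological replicates.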

Setting [1] is: arabinose 1000 nM, raw OD600 reference: median of DMSO wells 0.294, cell-free background 0.041.
Setting [2] is: arabinose 10000 nM, raw OD600 reference: median of DMSO wells 0.264, cell-free background 0.041.
Where [3] appears, read: arabinose 100000 nM, raw OD600 reference: median of DMSO wells 0.201, cell-free background 0.041.
The mark [4] stands for this setting: arabinose 1000000 nM, raw OD600 reference: median of DMSO wells 0.193, cell-free background 0.041.
[5] abbreviates: arabinose 10000000 nM, raw OD600 reference: median of DMSO wells 0.146, cell-free background 0.041.

Each structure is given as a SMILES string. Counter-ions that a name gives are not always drawn. ± gives the standard deviation of the averaged measurements.

As for `Clc1ccc(CSC(Cn2ccnc2)c2ccc(Cl)cc2Cl)cc1` (stereo not given) [Sulconazole nitrate], the growth was found to be 0.0534 ± 0.0013 under setting [1]; 0.0668 ± 0.0017 under setting [2]; 0.0542 ± 0.00071 under setting [3]; 0.0669 ± 0.0011 under setting [4]; 0.0556 ± 0.0041 under setting [5].

As for `C[C@H]1C[C@@H]2[C@H]([C@@H](O)C[C@@]3(C)[C@H]2CC[C@]3(O)C(=O)CO)[C@@]2(C)C=CC(=O)C=C12` [Methylprednisolone, 6-alpha], the growth under setting [1] is 0.254 ± 0.013; the growth under setting [2] is 0.243 ± 0.0096; the growth under setting [3] came to 0.1512 ± 0.0011; the growth under setting [4] came to 0.116 ± 0.0032; the growth under setting [5] amounted to 0.134 ± 0.0027.

On to `CN(C)CCCN1c2ccccc2Sc2ccc(C(F)(F)F)cc21` [Triflupromazine hydrochloride], for which the growth came to 0.03957 ± 0.00015 under setting [1]; 0.0392 ± 0.00026 under setting [2]; 0.0407 ± 0.00062 under setting [3]; 0.0391 under setting [4]; 0.042 ± 0.00055 under setting [5].

Turning to `CC12CC3CC(C)(C1)CC(N)(C3)C2` [Memantine Hydrochloride], the growth amounted to 0.207 ± 0.007 under setting [1]; 0.237 ± 0.017 under setting [2]; 0.184 ± 0.0066 under setting [3]; 0.195 ± 0.019 under setting [4]; 0.175 ± 0.0048 under setting [5].

Turning to `CCn1cc(C(=O)O)c(=O)c2cc(F)c(N3CCNCC3)nc21` [Enoxacin], the growth turned out to be 0.0427 ± 0.0002 under setting [1]; 0.03917 ± 0.00031 under setting [2]; 0.0439 ± 0.0015 under setting [3]; 0.0411 ± 0.0025 under setting [4]; 0.0452 ± 0.0001 under setting [5].

With `OCCN1CCN(CC/C=C2/c3ccccc3Sc3ccc(Cl)cc32)CC1` [Zuclopenthixol dihydrochloride], the growth is, setting by setting: under setting [1], 0.257 ± 0.0079; under setting [2], 0.176 ± 0.005; under setting [3], 0.1981 ± 0.0017; under setting [4], 0.0779 ± 0.0011; under setting [5], 0.14 ± 0.0078.

Turning to `Nc1nnc(-c2cccc(Cl)c2Cl)c(N)n1` [Lamotrigine], the growth is, setting by setting: under setting [1], 0.206 ± 0.028; under setting [2], 0.203 ± 0.0052; under setting [3], 0.216 ± 0.014; under setting [4], 0.21 ± 0.0054; under setting [5], 0.179 ± 0.0078.

For the molecule `CC(C(=O)O)c1ccc(-c2ccccc2)c(F)c1` (stereo not given) [Flurbiprofen], the growth was 0.239 ± 0.014 under setting [1]; 0.23 ± 0.0069 under setting [2]; 0.168 ± 0.0089 under setting [3]; 0.161 ± 0.0092 under setting [4]; 0.1346 ± 0.00075 under setting [5].
